Data reported in PMC12820563, “FoxP3 forms a head-to-head dimer in vivo and stabilizes its multimerization on adjacent microsatellites”.
The full ranking holds about 16,000 sequences; the median of “rpm ratio (pull-down/input)” is about 0.94, and the highest 2% start at about 1.7. The list comes from a sample in which the highest values are over-represented; it also holds similar and randomly drawn sequences.

Each sequence was assayed against T1, MBP-FoxP1dN (Mus musculus, UniProt P58462 326-579) (assay: PD-seq (MBP pull-down with sequencing); 20 mM Tris-HCl pH 7.5, 100 mM NaCl, 1.5 mM MgCl2, 0.4 uM protein, 0.1 uM dsDNA library, 30 min, room temperature, amylose pull-down; high values mean tight binding). Conditions: protein: recombinant; tags: His6-MBP; chain copies: 2; dsDNA, one strand shown.
T1 sequence: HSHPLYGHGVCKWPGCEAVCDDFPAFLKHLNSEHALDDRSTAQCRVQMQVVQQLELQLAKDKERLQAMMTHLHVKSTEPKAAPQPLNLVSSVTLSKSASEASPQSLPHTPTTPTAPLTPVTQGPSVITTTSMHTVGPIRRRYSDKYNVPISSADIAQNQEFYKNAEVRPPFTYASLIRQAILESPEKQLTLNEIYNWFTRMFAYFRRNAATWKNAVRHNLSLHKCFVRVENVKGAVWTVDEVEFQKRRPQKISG
Summary of the method: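 Binding is reads-per-million enrichment of pull-down over input, with replicates pooled. It comes from 30 min room-temperature incubation in Tris pH 7.5 buffer with NaCl and MgCl2 of 0.4 µM His6-MBP-tagged, N-terminally truncated mouse FoxP3 or FoxP1 fragment from E. coli with 0.1 µM Klenow-filled degenerate double-stranded DNA library, followed by amylose resin capture, three washes and Illumina sequencing of the released DNA.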
In the case of “GATGATTGTTCTCCCAGCTGATGAATTAAATCTGTCGAGTAAACAAATTTTCCTAATCTTTCTGTTCAAGCGCCATCTAC”, the binding signal is reported as 0.778 RPM ratio (pull-down/input). With “GATGATTGTTCTCCCAGCTGATGAATTATATATTTCGAGTAAACAAATTTTCCTAATCTTTCTGTTCAAGCGCCATCTAC” the binding signal was 1.06 RPM ratio (pull-down/input). With “GATGATTGTTCTCCCAGCTGATGAATTCGGGTAGTCGAGTAAACAAATTTTCCTAATCTTTCTGTTCAAGCGCCATCTAC” the binding signal was 0.855 RPM ratio (pull-down/input). With “GATGATTGTTCTCCCAGCTGATGAATTTTTTTTGTCGAGTAAACAAATTTTCCTAATCTTTCTGTTCAAGCGCCATCTAC” the binding signal was 0.87 RPM ratio (pull-down/input). “GATGATTGTTCTCCCAGCTGATGAATTGTTAAACTCGAGTAAACAAATTTTCCTAATCTTTCTGTTCAAGCGCCATCTAC” was tested, and the binding signal was 1.1 RPM ratio (pull-down/input). With “GATGATTGTTCTCCCAGCTGATGAATTTATTATCTCGAGTAAACAAATTTTCCTAATCTTTCTGTTCAAGCGCCATCTAC” the binding signal was 1.41 RPM ratio (pull-down/input). For “GATGATTGTTCTCCCAGCTGATGAATTATGAGATTCGAGTAAACAAATTTTCCTAATCTTTCTGTTCAAGCGCCATCTAC”, the binding signal was 0.995 RPM ratio (pull-down/input). For “GATGATTGTTCTCCCAGCTGATGAATTTACTATTTCGAGTAAACAAATTTTCCTAATCTTTCTGTTCAAGCGCCATCTAC”, the binding signal was 1.55 RPM ratio (pull-down/input). With “GATGATTGTTCTCCCAGCTGATGAATTTGGTTATTCGAGTAAACAAATTTTCCTAATCTTTCTGTTCAAGCGCCATCTAC” the binding signal was 1.15 RPM ratio (pull-down/input). For “GATGATTGTTCTCCCAGCTGATGAATTTGACCGATCGAGTAAACAAATTTTCCTAATCTTTCTGTTCAAGCGCCATCTAC”, the binding signal was 0.841 RPM ratio (pull-down/input). In the case of “GATGATTGTTCTCCCAGCTGATGAATTAGAAACTTCGAGTAAACAAATTTTCCTAATCTTTCTGTTCAAGCGCCATCTAC”, the binding signal is reported as 0.892 RPM ratio (pull-down/input). With “GATGATTGTTCTCCCAGCTGATGAATTTTTGCTATCGAGTAAACAAATTTTCCTAATCTTTCTGTTCAAGCGCCATCTAC” the binding signal was 1.21 RPM ratio (pull-down/input). In the case of “GATGATTGTTCTCCCAGCTGATGAATTTATATTGTCGAGTAAACAAATTTTCCTAATCTTTCTGTTCAAGCGCCATCTAC”, the binding signal is reported as 2.36 RPM ratio (pull-down/input). For “GATGATTGTTCTCCCAGCTGATGAATTACTAACATCGAGTAAACAAATTTTCCTAATCTTTCTGTTCAAGCGCCATCTAC”, the binding signal was 1.77 RPM ratio (pull-down/input). With “GATGATTGTTCTCCCAGCTGATGAATTATTGTGGTCGAGTAAACAAATTTTCCTAATCTTTCTGTTCAAGCGCCATCTAC” the binding signal was 1.51 RPM ratio (pull-down/input). In the case of “GATGATTGTTCTCCCAGCTGATGAATTGTTTGCTTCGAGTAAACAAATTTTCCTAATCTTTCTGTTCAAGCGCCATCTAC”, the binding signal is reported as 2.2 RPM ratio (pull-down/input). With “GATGATTGTTCTCCCAGCTGATGAATTGTGTACATCGAGTAAACAAATTTTCCTAATCTTTCTGTTCAAGCGCCATCTAC” the binding signal was 2 RPM ratio (pull-down/input). With “GATGATTGTTCTCCCAGCTGATGAATTAAATAAATCGAGTAAACAAATTTTCCTAATCTTTCTGTTCAAGCGCCATCTAC” the binding signal was 1.49 RPM ratio (pull-down/input). For “GATGATTGTTCTCCCAGCTGATGAATTCCGGGATTCGAGTAAACAAATTTTCCTAATCTTTCTGTTCAAGCGCCATCTAC”, the binding signal was 0.754 RPM ratio (pull-down/input). In the case of “GATGATTGTTCTCCCAGCTGATGAATTCGAATCTTCGAGTAAACAAATTTTCCTAATCTTTCTGTTCAAGCGCCATCTAC”, the binding signal is reported as 0.84 RPM ratio (pull-down/input). For “GATGATTGTTCTCCCAGCTGATGAATTTATTTCCTCGAGTAAACAAATTTTCCTAATCTTTCTGTTCAAGCGCCATCTAC”, the binding signal was 1.3 RPM ratio (pull-down/input). With “GATGATTGTTCTCCCAGCTGATGAATTACCCGGTTCGAGTAAACAAATTTTCCTAATCTTTCTGTTCAAGCGCCATCTAC” the binding signal was 0.848 RPM ratio (pull-down/input). In the case of “GATGATTGTTCTCCCAGCTGATGAATTAGACGGGTCGAGTAAACAAATTTTCCTAATCTTTCTGTTCAAGCGCCATCTAC”, the binding signal is reported as 0.832 RPM ratio (pull-down/input). With “GATGATTGTTCTCCCAGCTGATGAATTTTTTACATCGAGTAAACAAATTTTCCTAATCTTTCTGTTCAAGCGCCATCTAC” the binding signal was 0.953 RPM ratio (pull-down/input). With “GATGATTGTTCTCCCAGCTGATGAATTTATTGAATCGAGTAAACAAATTTTCCTAATCTTTCTGTTCAAGCGCCATCTAC” the binding signal was 1.28 RPM ratio (pull-down/input). In the case of “GATGATTGTTCTCCCAGCTGATGAATTAATAACATCGAGTAAACAAATTTTCCTAATCTTTCTGTTCAAGCGCCATCTAC”, the binding signal is reported as 2.02 RPM ratio (pull-down/input). In the case of “GATGATTGTTCTCCCAGCTGATGAATTGTTTTCCTCGAGTAAACAAATTTTCCTAATCTTTCTGTTCAAGCGCCATCTAC”, the binding signal is reported as 2.36 RPM ratio (pull-down/input). For “GATGATTGTTCTCCCAGCTGATGAATTTAGATGATCGAGTAAACAAATTTTCCTAATCTTTCTGTTCAAGCGCCATCTAC”, the binding signal was 1.11 RPM ratio (pull-down/input). “GATGATTGTTCTCCCAGCTGATGAATTAATGTAGTCGAGTAAACAAATTTTCCTAATCTTTCTGTTCAAGCGCCATCTAC” was tested, and the binding signal was 1.24 RPM ratio (pull-down/input).
